Several values for one entry are separate records, joined by “and”; a condition that tells them apart may be missing. Equal values may be shown once. Out of some 5,500 compounds screened, about 2,000 (36%) were called active. Another 18% or so got no clear call; they are omitted. The list shows a part of the results. A number with no mark means an inactive call. No stated cut-off is given here; in the data, active means normalized growth mostly below about 0.91 (no sharp cut-off); inconclusive means no clear call, values can overlap the other calls; inactive means mostly above about 0.92.
Assay: chemical genetic growth profiling, strain panel (AID 1159580);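 further: tested at 20 µM; growth read once vehicle control cultures reached saturation at 30 °C; 1 = growth at the plate median or of vehicle wells; lower values mean less growth of the strain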
Settings: S. cerevisiae deletion strains, growth OD

CC(=O)Oc1cccc2c1C(=O)c1c(OC(C)=O)cc(C(=O)O)cc1C2=O
normalized growth (locus YAL013W, strain DEP1, active compounds read low): 1 | normalized growth (locus YAL021C, strain ccr4, active compounds read low): 0.969 | normalized growth (locus YAL026C, strain drs2, active compounds read low): 0.896 (active) | normalized growth (locus YAL030W, strain snc1, active compounds read low): 0.93 | normalized growth (locus YBL061C, strain skt5, active compounds read low): 0.915 (active) | normalized growth (locus YBR009C, strain hhf1, active compounds read low): 0.919 | normalized growth (locus YBR021W, strain FUR4, active compounds read low): 0.994 | normalized growth (locus YBR023C, strain chs3, active compounds read low): 0.918 | normalized growth (locus YBR171W, strain sec66, active compounds read low): 0.957 | normalized growth (locus YBR229C, strain ROT2, active compounds read low): 1.01 | normalized growth (locus YBR231C, strain swc5, active compounds read low): 0.874 (active) | normalized growth (locus YBR279W, strain paf1, active compounds read low): 0.972 | normalized growth (locus YCL011C, strain gbp2, active compounds read low): 0.923 | normalized growth (locus YCL016C, strain dcc1, active compounds read low): 0.946 | normalized growth (locus YCL029C, strain bik1, active compounds read low): 0.585 (active) | normalized growth (locus YCL061C, strain MRC1, active compounds read low): 0.896 (active) | normalized growth (locus YCL069W, strain vba3, active compounds read low): 0.951 | normalized growth (locus YCR088W, strain abp1, active compounds read low): 0.929 | normalized growth (locus YDL005C, strain med2, active compounds read low): 0.943 | normalized growth (locus YDL035C, strain GPR1, active compounds read low): 1.01 | normalized growth (locus YDL040C, strain nat1, active compounds read low): 0.961 | normalized growth (locus YDL074C, strain BRE1, active compounds read low): 1.03 | normalized growth (locus YDL101C, strain DUN1, active compounds read low): 1.01 | normalized growth (locus YDL134C, strain PPH21, active compounds read low): 1.02 | normalized growth (locus YDL185W, strain tfp1, active compounds read low): 0.993 | normalized growth (locus YDL192W, strain arf1, active compounds read low): 0.175 (active) | normalized growth (locus YDR001C, strain nth1, active compounds read low): 0.93 | normalized growth (locus YDR069C, strain doa4, active compounds read low): 0.865 (active) | normalized growth (locus YDR101C, strain arx1, active compounds read low): 0.438 (active) | normalized growth (locus YDR137W, strain rgp1, active compounds read low): 0.97 | normalized growth (locus YDR150W, strain NUM1, active compounds read low): 1 | normalized growth (locus YDR159W, strain sac3, active compounds read low): 0.9 | normalized growth (locus YDR162C, strain NBP2, active compounds read low): 0.99 | normalized growth (locus YDR195W, strain ref2): 0.991 | normalized growth (locus YDR297W, strain sur2, active compounds read low): 0.913 (active) | normalized growth (locus YDR318W, strain mcm21, active compounds read low): 0.32 (active) | normalized growth (locus YDR334W, strain swr1, active compounds read low): 0.957 | normalized growth (locus YDR335W, strain msn5, active compounds read low): 0.949 | normalized growth (locus YDR388W, active compounds read low): 0.171 (active) | normalized growth (locus YDR392W, strain spt3, active compounds read low): 0.84 | normalized growth (locus YDR502C, strain sam2, active compounds read low): 0.341 (active) | normalized growth (locus YEL003W, strain gim4, active compounds read low): 0.954 | normalized growth (locus YEL037C, strain rad23, active compounds read low): 0.962 | normalized growth (locus YEL061C, strain CIN8 (second series), active compounds read low): 0.932 | normalized growth (locus YEL061C, strain CIN8, active compounds read low): 0.992 | normalized growth (locus YER015W, strain faa2, active compounds read low): 0.92 (active) | normalized growth (locus YER016W, strain bim1, active compounds read low): 0.945 | normalized growth (locus YER110C, active compounds read low): 0.643 (active) | normalized growth (locus YER111C, strain swi4, active compounds read low): 0.963 | normalized growth (locus YER155C, strain BEM2 (second series), active compounds read low): 0.858 (active) | normalized growth (locus YER155C, strain BEM2, active compounds read low): 1.01 | normalized growth (locus YER167W, strain BCK2, active compounds read low): 1 | normalized growth (locus YFR010W, strain ubp6, active compounds read low): 0.943 | normalized growth (locus YGL078C, strain dbp3, active compounds read low): 1 | normalized growth (locus YGL086W, strain mad1, active compounds read low): 0.337 (active) | normalized growth (locus YGL167C, strain pmr1, active compounds read low): 0.906 (active) | normalized growth (locus YGL173C, strain kem1, active compounds read low): 0.929 | normalized growth (locus YGL227W, strain vid30, active compounds read low): 0.962 | normalized growth (locus YGL240W, strain doc1, active compounds read low): 0.832 (active) | normalized growth (locus YGL248W, strain PDE1, active compounds read low): 1.01 | normalized growth (locus YGL253W, strain hxk2, active compounds read low): 0.932 | normalized growth (locus YGR078C, strain PAC10, active compounds read low): 1 | normalized growth (locus YGR135W, strain pre9, active compounds read low): 0.3 (active) | normalized growth (locus YGR229C, strain SMI1, active compounds read low): 1.02 | normalized growth (locus YGR252W, strain gcn5, active compounds read low): 0.33 (active) | normalized growth (locus YHR013C, strain ard1, active compounds read low): 0.991 | normalized growth (locus YHR027C, strain rpn1, active compounds read low): 0.942 | normalized growth (locus YHR030C, strain SLT2, active compounds read low): 0.999 and 0.943 | normalized growth (locus YHR079C, strain IRE1 (second series), active compounds read low): 0.481 (active) | normalized growth (locus YHR079C, strain IRE1, active compounds read low): 0.964 | normalized growth (locus YHR094C, strain hxt1, active compounds read low): 0.476 (active) | normalized growth (locus YHR129C, strain ARP1, active compounds read low): 1.01 | normalized growth (locus YHR142W, strain chs7, active compounds read low): 0.939 | normalized growth (locus YHR200W, strain rpn10, active compounds read low): 0.354 (active) | normalized growth (locus YIL066C, strain RNR3, active compounds read low): 1.02 | normalized growth (locus YIL073C, strain SPO22, active compounds read low): 0.995 | normalized growth (locus YIL125W, strain kgd1, active compounds read low): 1 | normalized growth (locus YIR030C, strain dcg1, active compounds read low): 0.456 (active) | normalized growth (locus YJL092W, strain hpr5, active compounds read low): 0.916 (active) | normalized growth (locus YJL095W, strain BCK1 (second series), active compounds read low): 0.909 (active) | normalized growth (locus YJL095W, strain BCK1, active compounds read low): 0.994 and 0.953 | normalized growth (locus YJL115W, strain asf1, active compounds read low): 0.939 | normalized growth (locus YJL129C, strain trk1, active compounds read low): 1 | normalized growth (locus YJL134W, strain LCB3, active compounds read low): 1.01 | normalized growth (locus YJL154C, strain vps35, active compounds read low): 0.953 | normalized growth (locus YJL164C, strain tpk1, active compounds read low): 0.875 (active) | normalized growth (locus YJL166W, strain qcr8, active compounds read low): 0.871 (active) | normalized growth (locus YJL168C, strain set2, active compounds read low): 0.545 (active) | normalized growth (locus YJL187C, strain SWE1 (second series), active compounds read low): 1.01 | normalized growth (locus YJL187C, strain SWE1, active compounds read low): 0.931 | normalized growth (locus YJR043C, strain POL32, active compounds read low): 0.998 | normalized growth (locus YJR066W, strain TOR1, active compounds read low): 0.902

— PubChem BioAssay AID1159580 (chemical genetic matrix, 2015)
